# From PubChem
# IL-1B inflam inh: blocks inflammasome-driven IL-1 beta release. AID 743279. 360,000 tested, 4.7% active. activity change, % at 57.5 µM. THP-1 LPS/ATP IL-1B secretion, AlphaLISA, 16 h; active compounds read low; in the data active = activity change below about -50%; inconclusive = mostly about -30% to -49%
#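 Secreted IL-1B measured by AlphaLISA bead assay after 16 h compound exposure of THP-1 cells; compounds (final up to 57.5 uM) added 1 h before LPS (250 ng/mL) and ATP (1.25 mM) stimulation; lower signal means less secretion.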
# HT1080 IDH1KD tx: toxicity to HT-1080 IDH1 knockdown cells (counter line) | HT-1080 IDH1 knockdown viability, ATP luminescence, 48 h | Potency, µM (highest dose often 46.1 µM), for inactives: at the highest dose activity, negative = toxicity, hits mostly cytotoxic | 360,000 tested, 2% active;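 note: potency is the fitted concentration of half-maximal effect; 0% = DMSO wells and -100% = cell-free medium wells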
#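 Knockdown cells (IDH1KD HT-1080) received compounds 2 h after plating at 750 cells/well and were kept 48 h at 37 °C in 5% FBS RPMI. A CellTiter-Glo luminescence read gave % activity for curve fitting.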
# HT1080NT lethal: kills 2HG-producing HT-1080-NT fibrosarcoma cells; HT-1080-NT fibrosarcoma viability, CellTiter-Glo ATP luminescence, 48 h; Potency, µM (doses to about 46.1 µM), for the others: at the highest dose activity, negative = less viability, actives largely listed as cytotoxic; 360,000 tested, 1.6% active; AID 686970;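 note: NT is the 2HG producing partner of a matched IDH1 knockdown line; potency is the fitted concentration of half-maximal effect; 0% = DMSO-treated cells and -100% = media-only wells without cells; nearly all actives have a fitted effect of over 55% in size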
#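 Toxicity toward the 2HG-producing NT line was scored as %Activity, normalised to DMSO and no-cell wells, from CellTiter-Glo luminescence after 48 hours' treatment.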
# TDP1 cell CPT: DT40-hTDP1 cell growth loss with CPT; AID 686979; Potency, µM (series often up to 46.2 µM), for inactives: at the top dose activity change, negative = growth inhibition, actives largely listed as inhibitors; chicken DT40 Tdp1-/-;hTDP1 cells + 20 nM CPT, ATP luminescence, 48 h; 420,000 tested, 12% active; note: potency is the fitted concentration of half-maximal effect; nearly all actives have a fitted effect of over 55% in size
#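 Chicken DT40 Tdp1-/- cells complemented with human TDP1, 400 cells/well, exposed to compounds plus 20 nM camptothecin for at least 48 h at 37 C; viability read as ATP content by CellTiter-Glo luminescence.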
# TDP1 cell noCPT: qHTS for Inhibitors of human tyrosyl-DNA phosphodiesterase 1 (TDP1): qHTS in cells in absence of CPT | DT40 Tdp1-/- hTDP1 cells, no CPT, ATP luminescence, 48 h | Potency, µM (doses to about 46.2 µM), inactives show at the highest dose activity change, negative = growth inhibition, most hits filed as inhibitors | 420,000 tested, 15% active; note: potency is the fitted concentration of half-maximal effect; nearly all actives have a fitted effect of over 55% in size
#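 Luminescent ATP content (CellTiter-Glo) served as the growth readout. Knockout chicken DT40 cells expressing human TDP1 were exposed to compounds without camptothecin for a minimum 48 hr at 37 °C.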
# Active calls of the source: *; ? = inconclusive; · = no result shown; ! = repeats disagree. An excerpt weighted towards active compounds, which were near 19% of everything screened. Unless noted, calls come from the whole dose curve; as a rule, active = well fitted curve in the direction sought with a large enough effect; inconclusive = small, poorly fitted or top-dose-only effect, or another doubt; inactive = no such curve, though single readings can be large; an effect the other way counts as inactive or inconclusive. Unless noted, % is set by controls: 0 for no effect and ±100 for the full control effect.
SMILES,IL-1B inflam inh,HT1080 IDH1KD tx,HT1080NT lethal,TDP1 cell CPT,TDP1 cell noCPT
CNC(=O)C1CN(C(=O)c2nn(Cc3ccccc3)c(=O)c3ccccc23)c2ccccc2O1 (centres undefined),?,-1.2%,0.6%,?,?
O=C(NCCCN1CCOCC1)c1ccc2c(c1)N(Cc1ccc(Cl)cc1)C(=O)c1ccccc1S2=O (centres undefined),-16.1,0.0%,-2.3%,?,?
CCNc1cc(N2CCCC2)ccc1[N+](=O)[O-],-10.8,26.3%,8.6%,4.9%,-16.8%
C[C@H]1CN([C@@H](C)CO)C(=O)c2cccc(NC(=O)Nc3ccc(C(F)(F)F)cc3)c2O[C@H]1CN(C)C,-9.3,-15.2%,-10.0%,20.6µM*,?
COC(=O)c1ccc(COC(=O)c2[nH]c(C)c(C(C)=O)c2C)o1,38.5,-19.5%,-18.7%,10.3µM*,2.91µM*
O=C(c1ccccc1)c1ccccc1N1C(=O)C=CC1=O,-97.7*,?,16.4µM*,0.731µM*,1.64µM*
Cc1nc(Cl)sc1C(=O)Nc1ccc(Cl)cc1,-6.1,2.7%,16.3%,-1.7%,-6.9%
CCN(C(=O)CSc1nc(-c2ccccc2)no1)c1cccc(C)c1,·,·,·,1.64µM*,1.46µM*
Cc1ccc(NS(=O)(=O)c2ccc3[nH]c4c(c3c2)CCCCCC4)cc1,·,·,·,25.9µM*,?
O=C(c1cccs1)N1N=C(c2ccccc2)CC1c1ccccc1O (centres undefined),-78.6*,-22.2%,-27.6%,-2.9%,?
COc1ccc(CNC(=O)C(CCSC)NC(=O)c2ccco2)cc1 (centres undefined),25.4,1.8%,1.1%,1.2%,-9.2%
COC(=O)C(=Cc1ccncc1)c1cccc2ccccc12,0.0,-23.8%,-0.3%,6.51µM*,13µM*
Clc1ncc(Cn2cccn2)s1,-7.2,-0.3%,12.3%,1.6%,14.4%
CCCN(C/C=C/I)C1CCc2cccc(O)c2C1 (centres undefined),·,·,·,?,14.6µM*
Cc1cc2nnc(SCC(=O)NC3CCCCC3)n2c(N)n1,-7.9,19.6%,0.4%,9.5%,-0.5%
CCCCOCc1cc(CN2CCN(c3cccc(Cl)c3)CC2)c(O)c2ncccc12,·,·,·,16.4µM*,3.26µM*
CN(C)c1ccc(-c2cncnc2NCCc2cnc[nH]2)cc1,·,·,·,?,-22.5%
COc1cc2cc(CCCOC(=O)c3cccc(Br)c3)oc(=O)c2cc1OC,6.5,-6.4%,0.0%,0.0%,-1.5%
Cc1onc(-c2ccccc2)c1C(=O)NC1CCC(C)CC1 (centres undefined),34.3,-0.6%,0.2%,13µM*,?
CC(C)OC(=O)c1cccc(C(=O)Nc2cccc(NC(=O)c3cccc(C(=O)OC(C)C)n3)n2)n1,57.4,16.1%,11.5%,?,2.06µM*
CC(=O)c1ccc(NC(=O)Nc2cccc(Cl)c2)cc1,-95.9*,?,?,20.6µM*,?
CC(C)CC1CCCCC1OC(=O)C[N+]1(C)CCCCC1 (centres undefined),-19.3,-0.2%,-3.8%,?,10.3µM*
COc1ccc(OCCOC(=O)c2ccc(F)c(S(=O)(=O)N3CCOCC3)c2)cc1,0.0,-2.7%,-2.1%,-9.6%,0.1%
COc1ccc(C2/C=C\CN(S(=O)(=O)c3ccc(C)cc3)CC(=O)N2Cc2ccc(F)cc2)cc1 (centres undefined),8.3,6.0%,7.9%,?,18.4µM*
O=C1NC[C@@H](CCCCN2C[C@H](Cc3ccccc3)N(CC3CCCCC3)C(=O)C2=O)N(Cc2ccccc2)C1=O,35.8,-2.0%,1.2%,0.2%,-20.6%
SMILES,IL-1B inflam inh,HT1080 IDH1KD tx,HT1080NT lethal,TDP1 cell CPT,TDP1 cell noCPT
CC[N+](C)(C)c1ccc(/C=C/c2ccnc3ccccc23)cc1,·,·,·,0.0794µM*,0.112µM*
CCc1cc2c(SCC(=O)N3CC(=O)Nc4ccccc43)ncnc2s1,0.0,-5.1%,-8.3%,?,?
O=S(=O)(NCc1ccccn1)c1ccc(Cl)s1,-2.0,2.8%,-8.2%,23.8%,-22.5%
CC(=O)Nc1ccc(C(=O)Nc2nc(-c3ccccn3)cs2)cc1,-2.2,-5.4%,-7.4%,16.4µM*,14.6µM*
Cc1ccc(OCC(=O)N/N=C/c2c[nH]c3ccccc23)c([N+](=O)[O-])c1,23.5,-19.2%,-14.2%,8.1%,?
COc1cc(-c2nnc(SCC(=O)N3CCCc4ccccc43)o2)cc(OC)c1OC,·,·,·,?,23.1µM*
Cn1c(NCCN2CCCC2)nc2cc(-c3cccc(C(F)(F)F)c3)sc2c1=O,-7.1,?,20.6µM*,?,?
COC(=O)CNC(=O)C(C)NC(=O)CNC(=O)OCc1ccccc1 (centres undefined),31.8,10.1%,10.0%,?,?
CCN(CC)C(=S)SCC(=O)c1ccc(F)cc1,9.0,?,?,2.91µM*,4.11µM*
S=c1[nH]nc(-c2ccccc2)n1/N=C/C=C/c1ccco1,9.6,-0.1%,7.4%,?,?
COC(=O)N1CCCCC1c1cc(C(=O)NCc2ccccc2)no1 (centres undefined),22.4,17.3%,25.2%,-6.9%,-0.1%
CCC1Oc2ccc(C)cc2N(CC(=O)N(Cc2ccc(C)o2)C2CC(C)(C)NC(C)(C)C2)C1=O (centres undefined),·,?,16.4µM*,18.4µM*,?
COc1ccc(OCc2cc(C(=O)N(C)Cc3cnccn3)no2)c(Cl)c1,37.7,0.4%,0.8%,4.6%,-1.0%
N#Cc1c(NC(=S)NC(=O)c2ccccc2)sc2c1CCC2,0.0,17.6%,18.7%,18.4µM*,?
C=CCC(=O)N1CCCC(CCC(=O)NCc2ccccc2F)C1 (centres undefined),-9.2,-17.0%,-6.7%,2.0%,-22.5%
CN(c1ccc(F)cc1)S(=O)(=O)c1ccc(Cl)c(C(=O)Nc2ccc3c(c2)CCC3)c1,-17.5,-8.8%,2.7%,5.17µM*,3.66µM*
Cc1c(C(=O)Nc2cccc(C(F)(F)F)c2)sc2nc3n(c(=O)c12)CCC3,·,·,·,23.1µM*,23.1µM*
COc1cc(NC(=O)CCCC(=O)OCC(F)(F)C(F)F)nc(OC)n1,19.3,-4.7%,0.3%,0.1%,1.4%
CC(=O)CSc1nc(-c2ccccc2)[nH]c1S(=O)(=O)c1ccc(C)cc1,·,·,·,?,3.26µM*
CCCN1CCN(c2ncnc3sc(C(=O)Nc4c(C)cc(C)cc4C)c(C)c23)CC1,·,·,·,16.4µM*,10.3µM*
CC(=O)N/C(=C\c1ccccc1)C(=O)OCC(=O)Nc1cc(S(=O)(=O)N(C)C)ccc1C,13.2,-20.9%,-0.7%,8.8%,5.6%
COc1ccc(CN(C)C(=O)C2CCN(C(=O)Nc3ccccc3)CC2)cc1,-11.5,4.8%,-2.7%,-5.2%,-3.9%
COc1ccc(OC(=O)c2nc(SCc3ccc(F)cc3)ncc2Cl)cc1,·,·,·,-14.3%,-12.0%
